Measurements as given in PubChem BioAssay (NCI).
The panel holds about 79,000 compounds, 15% with a hit somewhere; the sample as a whole holds those more often. Calls of active or inactive are those of the source. No stated cut-off is given here; in the data, active means growth inhibition above about 70%; inactive means the rest.

Key:
[1] = NCI Yeast Anticancer Drug Screen. Data for the rad52 strain (AID 147);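 further: 0% = growth of vehicle-treated control cultures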; details: S. cerevisiae rad52 mutant growth inhibition, hits give high values
Summary of the method: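 Measured: yeast growth inhibition. System: strain with a defined DNA damage repair alteration. Reference: vehicle-treated control cultures.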

[2] = NCI Yeast Anticancer Drug Screen. Data for the wt1 strain (AID 149);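 further: 0% = growth of vehicle-treated wt1 cultures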; details: S. cerevisiae wt1 strain (SPY 50644) growth inhibition, hits give high values
Summary of the method: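 Vehicle-normalised growth inhibition; strain wt1; compound exposure.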

[3] = NCI Yeast Anticancer Drug Screen. Data for the rad50EPP+ strain (AID 151);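 further: 0% = growth of vehicle-treated control cultures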; details: S. cerevisiae rad50 mutant strain, hits give high values
Summary of the method: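 One strain with a rad50 alteration (rad50EPP+) was compound-treated, its growth then compared to that of vehicle controls.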

[4] = NCI Yeast Anticancer Drug Screen. Data for the mgt1 strain (AID 153); details: S. cerevisiae mgt1 mutant growth inhibition, hits give high values
Summary of the method: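 After exposure of the mgt1 yeast mutant to compound, growth was measured and reported as inhibition compared with vehicle controls.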

[5] = NCI Yeast Anticancer Drug Screen. Data for the rad50 strain (AID 155);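 further: 0% = growth of vehicle-only cultures of the same strain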; details: S. cerevisiae rad50 strain growth inhibition, hits give high values
Summary of the method: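 A DNA repair-deficient yeast mutant serves as the test organism; compound-induced growth inhibition is calculated against vehicle-treated cells.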

[6] = NCI Yeast Anticancer Drug Screen. Data for the mec2-1 strain (AID 157); details: S. cerevisiae mec2-1 strain, hits give high values
Summary of the method: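 Test agents were screened against the mec2-1 yeast strain, with defined DNA repair or cell cycle alteration. Growth was scored as inhibition against vehicle-only controls.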

[7] = NCI Yeast Anticancer Drug Screen. Data for the rad14 strain (AID 159);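 further: 0% = growth of vehicle-treated control cultures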; details: S. cerevisiae rad14 strain growth inhibition, hits give high values
Summary of the method: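 Vehicle-treated cultures served as the baseline for growth inhibition of a DNA repair-mutant yeast strain exposed to each compound.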

[8] = NCI Yeast Anticancer Drug Screen. Data for the sgs1 mgt1 strain (AID 161);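 further: 0% = growth of cultures given vehicle only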; details: S. cerevisiae sgs1 mgt1 strain, hits give high values
Summary of the method: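 Test agents were incubated with a DNA-repair-mutant yeast strain. Growth was then read and compared against vehicle-treated controls.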

[9] = NCI Yeast Anticancer Drug Screen. Data for the CLN2oe strain (AID 163);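 further: 0% = growth of vehicle-only control cultures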; details: S. cerevisiae CLN2oe strain, hits give high values
Summary of the method: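 Here, growth inhibition in a cell-cycle-altered yeast strain after compound exposure was quantified against vehicle control growth.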

[10] = NCI Yeast Anticancer Drug Screen. Data for the cln2 rad14 strain (AID 165);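 further: 0% = growth equal to vehicle treated cultures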; details: S. cerevisiae cln2 rad14 strain, hits give high values
Summary of the method: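 Growth of compound-exposed yeast (cln2 rad14 genotype) measured and expressed as inhibition relative to vehicle.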

[11] = NCI Yeast Anticancer Drug Screen. Data for the bub3 strain (AID 167); details: S. cerevisiae bub3 mutant strain, hits give high values
Summary of the method: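 Inhibition values come from growth of compound-treated mutant yeast normalised to vehicle-treated controls.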

[12] = NCI Yeast Anticancer Drug Screen. Data for the wt2 strain (AID 169);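 further: 0% = growth of vehicle-treated yeast cultures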; details: S. cerevisiae wt2 strain growth inhibition, hits give high values
Summary of the method: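 Genetically defined yeast strains from a DNA-repair/cell-cycle panel were used. Compound-exposed yeast growth was measured, and the inhibition was calculated relative to vehicle treatment.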

[13] = NCI Yeast Anticancer Drug Screen. Data for the mlh1 strain (AID 171);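 further: 0% = growth of vehicle-treated control cultures of the same strain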; details: S. cerevisiae mlh1 strain growth inhibition, hits give high values
Summary of the method: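 Here the genetically defined yeast mutant is grown with each compound, and the extent to which its growth falls below that of vehicle-exposed cells is reported.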

[14] = NCI Yeast Anticancer Drug Screen. Data for the sgs1 strain (AID 173);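 further: 0% = growth of vehicle-only control cultures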; details: S. cerevisiae sgs1 mutant, hits give high values
Summary of the method: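 Relative growth inhibition, referenced to vehicle, was determined in a yeast strain with a defined alteration affecting DNA damage repair or cell cycle control after compound exposure.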

[15] = NCI Yeast Anticancer Drug Screen. Data for the mlh1 rad18 strain (AID 175); details: S. cerevisiae mlh1 rad18 strain growth inhibition, hits give high values
Summary of the method: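 In this whole-cell yeast screen, a strain with altered DNA damage repair is challenged with compound, and its growth is measured against matched vehicle-treated controls.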

[16] = NCI Yeast Anticancer Drug Screen. Data for the rad18 strain (AID 177); details: S. cerevisiae rad18 mutant growth inhibition, hits give high values
Summary of the method: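 Screen uses a yeast strain with a defined lesion in DNA damage repair; compound effect is read as loss of growth compared to untreated vehicle cultures.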

[17] = at 5.0 µM (retest, dose inferred, filed as 0.5)
[18] = at 50.0 µM (retest, dose inferred, filed as 5.0)

Measured: growth inhibition

O=C(c1ccccc1)[C@H]1Nc2ccc(Cl)cc2[C@H]2OCCC[C@@H]12
active: [1]; at 100.0 µM 86% | [2]; at 100.0 µM 88% | [4]; at 100.0 µM 88% | [5]; at 100.0 µM 91% | [6]; at 100.0 µM 90% | [7]; at 100.0 µM 83% | [9]; at 100.0 µM 85% | [11]; at 33.0 µM 86% | [11]; [18] 93% | [11]; at 50.0 µM 82.5% | [11]; at 100.0 µM 95% | [12]; at 100.0 µM 81% | [13]; at 100.0 µM 91% | [14]; at 100.0 µM 94% | [16]; at 100.0 µM 92%
inactive: [1]; at 1.2 µM -16% | [1]; at 3.7 µM -40% | [1]; at 11.0 µM -19% | [1]; at 33.0 µM 22% | [2]; at 1.2 µM -7% | [2]; at 3.7 µM -6% | [2]; at 11.0 µM -2% | [2]; at 33.0 µM 24% | [3]; at 1.2 µM -16% | [3]; at 3.7 µM -20% | [3]; at 11.0 µM -25% | [3]; at 33.0 µM -2% | [3]; at 100.0 µM 14% | [4]; at 1.2 µM -19% | [4]; at 3.7 µM -23% | [4]; at 11.0 µM -39% | [4]; at 33.0 µM 32% | [5]; at 1.2 µM -2% | [5]; at 3.7 µM -2% | [5]; [17] 7% | [5]; at 11.0 µM -6% | [5]; at 33.0 µM 33% | [5]; [18] 4% | [5]; at 50.0 µM 67.2% | [6]; at 1.2 µM -23% | [6]; at 3.7 µM -25% | [6]; [17] -13% | [6]; at 11.0 µM -25% | [6]; at 33.0 µM -6% | [6]; [18] 49% | [6]; at 50.0 µM 12.9% | [7]; at 1.2 µM -40% | [7]; at 3.7 µM -23% | [7]; at 11.0 µM -41% | [7]; at 33.0 µM 31% | [8]; [17] -18% | [8]; [18] 33% | [8]; at 50.0 µM 40.5% | [9]; at 1.2 µM -14% | [9]; at 3.7 µM 2% | [9]; at 11.0 µM -10% | [9]; at 33.0 µM 23% | [10]; [17] 33% | [10]; [18] 44% | [10]; at 50.0 µM 32.6% | [11]; at 1.2 µM -22% | [11]; at 3.7 µM -7% | [11]; [17] 12% | [11]; at 11.0 µM 34% | [12]; at 1.2 µM -15% | [12]; at 3.7 µM -15% | [12]; at 11.0 µM -16% | [12]; at 33.0 µM 17% | [13]; at 1.2 µM -19% | [13]; at 3.7 µM -31% | [13]; at 11.0 µM -34% | [13]; at 33.0 µM 32% | [14]; at 1.2 µM 7% | [14]; at 3.7 µM 11% | [14]; at 11.0 µM 18% | [14]; at 33.0 µM 57% | [15]; [17] -24% | [15]; [18] 1% | [15]; at 50.0 µM 25.9% | [16]; at 1.2 µM -13% | [16]; at 3.7 µM -11% | [16]; at 11.0 µM -10% | [16]; at 33.0 µM 31%

O=C1Nc2ccc(Br)cc2C1=Nc1cccnc1
active: [11]; [18] 94% | [11]; at 50.0 µM 86.6% | [11]; at 100.0 µM 82%
inactive: [1]; at 1.2 µM -23% | [1]; at 3.7 µM -36% | [1]; at 11.0 µM -40% | [1]; at 33.0 µM -32% | [1]; at 100.0 µM -40% | [2]; at 1.2 µM -25% | [2]; at 3.7 µM -20% | [2]; at 11.0 µM -17% | [2]; at 33.0 µM -8% | [2]; at 100.0 µM -24% | [3]; at 1.2 µM 3% | [3]; at 3.7 µM -9% | [3]; at 11.0 µM -8% | [3]; at 33.0 µM -3% | [3]; at 100.0 µM 16% | [4]; at 1.2 µM -33% | [4]; at 3.7 µM -27% | [4]; at 11.0 µM -36% | [4]; at 33.0 µM -19% | [4]; at 100.0 µM -14% | [5]; at 1.2 µM -41% | [5]; at 3.7 µM -42% | [5]; [17] 52% | [5]; at 11.0 µM -36% | [5]; at 33.0 µM -25% | [5]; [18] 49% | [5]; at 50.0 µM 31.9% | [5]; at 100.0 µM -13% | [6]; at 1.2 µM -54% | [6]; at 3.7 µM -51% | [6]; [17] 47% | [6]; at 11.0 µM -41% | [6]; at 33.0 µM -31% | [6]; [18] 53% | [6]; at 50.0 µM 39.2% | [6]; at 100.0 µM -12% | [7]; at 1.2 µM -55% | [7]; at 3.7 µM -61% | [7]; at 11.0 µM -60% | [7]; at 33.0 µM -48% | [7]; at 100.0 µM -47% | [8]; [17] -3% | [8]; [18] 32% | [8]; at 50.0 µM 37.5% | [9]; at 1.2 µM -5% | [9]; at 3.7 µM 3% | [9]; at 11.0 µM -18% | [9]; at 33.0 µM -8% | [9]; at 100.0 µM 1% | [10]; [17] 32% | [10]; [18] 27% | [10]; at 50.0 µM 10.4% | [11]; at 1.2 µM -53% | [11]; at 3.7 µM -47% | [11]; [17] 33% | [11]; at 11.0 µM -38% | [11]; at 33.0 µM 10%
